Test results: PubChem BioAssay (NCATS)
Results filed as inconclusive are left out. Activity calls are given as the source filed them. Calls follow the shape of the dose curve; as a rule, active = well fitted curve in the direction sought with a large enough effect; inconclusive = small, poorly fitted or top-dose-only effect, or another doubt; inactive = no such curve, though single readings can be large; an effect the other way counts as inactive or inconclusive.

Experiments:
[1] = HEK-293 Cancer Cell Toxicity qHTS against the NCATS CANVASS Library (AID 1347355); conditions: outcome: dose series up to 46.1 µM; also: series mostly up to about 46 µM; nearly all actives have a fitted effect of over 65% in size
Summary of the method: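 First, 1000 cells go into each well and rest for 4 hours. Next, an 11-point dilution range is pinned in. Plates then incubate 72 hours before CellTiter-Glo addition and luminescence reading.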

[2] = HPAF-II 24hr Apoptosis Induction qHTS against the NCATS CANVASS Library (AID 1347356)
Summary of the method: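 Cells seeded at 500 per well, then compounds pin-transferred in an 11-point concentration series. After 24 hours at 37 degrees C, Caspase-Glo 3/7 was added and luminescence measured following 15 min at room temperature.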

[3] = HEK293 18hr Apoptosis Induction qHTS against the NCATS CANVASS Library (AID 1347357)
Summary of the method: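 Cells seeded at 500/well in DMEM + 10% FBS. Compounds pinned, 11 concentrations. 18 h, 37 degrees C/5% CO2. Caspase-Glo 3/7 added, 15 min RT dark, luminescence read.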

[4] = HPAF-II 12hr Apoptosis Induction qHTS against the NCATS CANVASS Library (AID 1347358)
Summary of the method: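 Cells plated at 500 per well are dosed with compound and incubated 12 hours at 37 degrees C. Caspase-Glo 3/7 reagent is added and, after 15 min at room temperature, luminescence proportional to caspase activity is measured.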

[5] = HEK293 24hr Apoptosis Induction qHTS against the NCATS CANVASS Library (AID 1347359)
Summary of the method: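 HEK293 cells, 500 per well, exposed to an 11-point compound series for 24 hours at 37 degrees C. Caspase 3/7 activity read by Caspase-Glo luminescence (DEVD substrate) after 15 min at room temperature.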

[6] = HPAF-II 18hr Apoptosis Induction qHTS against the NCATS CANVASS Library (AID 1347360)
Summary of the method: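 Seed HPAF-II cells at 500/well in DMEM + 10% FBS, pin-transfer compounds, incubate 18 hours at 37 degrees C/5% CO2, add Caspase-Glo 3/7 reagent, wait 15 min, read luminescence.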

[7] = HEK293 12hr Apoptosis Induction qHTS against the NCATS CANVASS Library (AID 1347361)
Summary of the method: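 Cells are seeded, dosed with an 11-point compound series and incubated 12 hours. Caspase-3/7 activity is detected by luminescent DEVD-substrate reagent after 15 minutes at room temperature.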

[8] = tested on: NAD(P)H diaphorase (Clostridium kluyveri); assay: Diaphorse counterscreen qHTS: Assay Interference Panel against the NCATS CANVASS Library (AID 1347362)
Summary of the method: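 Clostridium kluyveri diaphorase in PBS + 0.01% Tween-20 preincubated 15 min with compounds. Resazurin and NADH then added for 5 min at room temperature in the dark; resorufin fluorescence read (ex 525, em 598).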

[9] = target: Luciferin 4-monooxygenase (Photinus pyralis) (UniProt P08659); assay: Firefly luciferase counterscreen qHTS: Assay Interference Panel against the NCATS CANVASS Library (AID 1347363); also: series mostly up to about 57 µM
Luciferin 4-monooxygenase (Photinus pyralis), sequence (P08659 whole entry, looked up): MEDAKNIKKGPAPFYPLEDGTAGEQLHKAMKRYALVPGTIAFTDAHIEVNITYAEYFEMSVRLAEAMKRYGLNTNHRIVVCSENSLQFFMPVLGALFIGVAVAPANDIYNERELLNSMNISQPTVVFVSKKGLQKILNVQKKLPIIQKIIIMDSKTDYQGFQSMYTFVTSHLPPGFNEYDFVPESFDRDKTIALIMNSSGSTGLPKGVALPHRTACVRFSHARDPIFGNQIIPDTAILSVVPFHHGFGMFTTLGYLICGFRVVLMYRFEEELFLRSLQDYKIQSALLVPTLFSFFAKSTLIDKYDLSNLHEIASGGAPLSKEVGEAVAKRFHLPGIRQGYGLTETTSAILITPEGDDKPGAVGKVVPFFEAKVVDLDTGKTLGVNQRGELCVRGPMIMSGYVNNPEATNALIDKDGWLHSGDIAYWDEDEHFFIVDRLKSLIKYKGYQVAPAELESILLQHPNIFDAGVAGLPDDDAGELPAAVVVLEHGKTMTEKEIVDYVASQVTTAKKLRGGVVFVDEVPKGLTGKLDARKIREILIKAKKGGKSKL
Summary of the method: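 Purified P. pyralis luciferase (0.04 ug/mL, 4x reagent) added to Tris-acetate buffer with 0.013 mM D-luciferin, 0.013 mM ATP and 13.3 mM Mg-acetate; compounds preincubated 15 min, then luminescence read after 5 min, RT.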

[10] = KB-8-5-11 Cancer Cell Toxicity qHTS against the NCATS CANVASS Library (AID 1347364); also: series mostly up to about 46 µM; nearly all actives have a fitted effect of over 75% in size
Summary of the method: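 Terse: KB-8-5-11, 500 cells/well, 72 hr, 37C/5% CO2, 11-pt titration, CellTiter-Glo readout; confirmatory runs ± 1uM tariquidar in medium.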

[11] = KB-3-1 Cancer Cell Toxicity qHTS against the NCATS CANVASS Library (AID 1347366); also: series mostly up to about 46 µM; nearly all actives have a fitted effect of over 75% in size
Summary of the method: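 Luminescence from CellTiter-Glo (10 min, room temperature) measured KB-3-1 viability after 72 hr compound exposure at 37C. Cells were seeded at 500/well and tested in an 11-point series.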

[12] = qHTS for ATAD5 Agonist screened against the NCATS CANVASS Library (AID 1347367);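 also: luciferase reporter driven by ATAD5 which rises upon DNA damage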
Summary of the method: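 HEK293T-ATAD5 luc reporter; 2000 cells/well; 5hr settle; cpd 11-pt qHTS; 16hr 37C 5% CO2 dark; viability by CellTiter-Fluor (AFC fluorescence); then luciferase luminescence, 30min RT.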

[13] = G06 Cancer Cell Toxicity qHTS against the NCATS CANVASS Library (AID 1347368); also: series mostly up to about 46 µM; nearly all actives have a fitted effect of over 60% in size
Summary of the method: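 Cells were plated at 500 per well, then compounds were added over an 11-point range. After 72 hr at 37C, CellTiterGlo was added and luminescence measured as ATP content.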

[14] = MCF7 Cancer Cell Toxicity qHTS against the NCATS CANVASS Library (AID 1347369); also: series mostly up to about 46 µM
Summary of the method: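 Cells seeded at 500/well, then compound pinned. Plates incubated 72 hr at 37C, 5% CO2. CellTiterGlo added; luminescence read.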

[15] = qHTS for ATAD5 Antagonist screened against the NCATS CANVASS Library (AID 1347370);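 also: HEK293T cells carrying an ATAD5 luciferase reporter co-treated with 10 µM 5-fluorouridine; series mostly up to about 46 µM; nearly all actives have a fitted effect of over 65% in size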
Summary of the method: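 Compounds (11-point) co-dosed with 10 µM 5-FUrd for 16 h at 37 °C onto HEK293T-ATAD5 luciferase reporter cells. Viability measured by CellTiter-Fluor fluorescence, then ATAD5 reporter signal by luminescence.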

[16] = J3T Cancer Cell Toxicity qHTS against the NCATS CANVASS Library (AID 1347371);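 also: J3T is a canine glioma cancer cell line seeded at 500 cells per well; series mostly up to about 46 µM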
Summary of the method: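 Luminescence from CellTiterGlo, reporting cellular ATP, serves as the viability measure after 72 hr compound treatment of J3T canine glioma cells seeded at 500 cells/well.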

[17] = target: Nuclear receptor subfamily 1 group I member 3 (Homo sapiens) (UniProt Q14994); assay: qHTS for Constitutive Androstane Receptor (CAR) Antagonist screened against the NCATS CANVASS Library (AID 1347372);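 also: cells stimulated with 50 nM CITCO agonist so inhibition reflects antagonism; luciferase from CYP2B6 promoter reporter driven by hCAR in HepG2 cells; series mostly up to about 46 µM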
Nuclear receptor subfamily 1 group I member 3 (Homo sapiens), sequence (Q14994 whole entry, looked up): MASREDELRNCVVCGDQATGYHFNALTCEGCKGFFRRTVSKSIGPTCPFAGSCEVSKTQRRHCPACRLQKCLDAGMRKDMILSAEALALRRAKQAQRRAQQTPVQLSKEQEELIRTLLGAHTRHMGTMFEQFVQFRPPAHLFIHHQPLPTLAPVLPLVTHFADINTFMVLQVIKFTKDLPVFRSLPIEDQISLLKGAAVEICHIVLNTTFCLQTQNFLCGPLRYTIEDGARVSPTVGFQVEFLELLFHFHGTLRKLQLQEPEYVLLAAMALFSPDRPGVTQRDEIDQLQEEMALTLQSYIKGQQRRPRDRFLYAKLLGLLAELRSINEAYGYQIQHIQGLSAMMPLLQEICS
Summary of the method: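 Luminescence readout (ONE-Glo, 30 min RT) of CYP2B6-2.2kb reporter in HepG2-hCAR cells after 24hr, 37C treatment with compound against 50 nM CITCO; CellTiter-Fluor viability read beforehand.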

[18] = target: Nuclear receptor subfamily 1 group I member 3 (Homo sapiens) (UniProt Q14994); assay: qHTS for Constitutive Androstane Receptor (CAR) Agonist screened against the NCATS CANVASS Library (AID 1347373);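 also: every well also contained 1.5 µM PK11195 alongside the test compound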
Summary of the method: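 Cells were plated and allowed to attach for 4hr, then dosed with compound in an 11-point series alongside 1.5uM PK11195. After 24hr at 37C, viability was measured fluorometrically and CAR-driven CYP2B6 reporter luminescence was recorded.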

[19] = 10-beta competent E. coli microbial cell viability qHTS against the NCATS CANVASS Library (AID 1347376); also: series mostly up to about 46 µM
Summary of the method: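 Bacterial suspension diluted to 0.2 OD was dosed with compounds, 11-point series, then held overnight at 37C. BacTiter-Glo reagent was added, and after 20 min at room temperature ATP-dependent luminescence was measured.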

[20] = SDT Cancer Cell Toxicity qHTS against the NCATS CANVASS Library (AID 1347365);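 also: SDT canine glioma cells 500 per well in 1536 well plates; series mostly up to about 46 µM; nearly all actives have a fitted effect of over 60% in size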
Summary of the method: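 Cytotoxicity is measured from cellular ATP: compounds in an 11-point concentration series are pinned onto SDT cells, incubated 72 hr at 37C, then CellTiterGlo is added and luminescence read.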

Measured: outcome

COc1ccc2[nH]cc(CCN)c2c1
not listed: [20]
inactive: all other assays above

O=C1C[C@@H]2OCC=C3CN4CC[C@]56c7ccccc7N1[C@H]5[C@H]2[C@H]3C[C@H]46
inactive: all assays above
